Hit rate of the full screen: of about 330,000 compounds, about 1,900 (0.58%) were called active. Not shown: some 4% with an inconclusive outcome. A selection follows. Entries with a potency or affinity are not part of this list. Unmarked numbers belong to inactive results. No stated cut-off is given here; in the data, inconclusive means inhibition above about 70% without an active follow-up result; inactive means below that.
Assay: M. tuberculosis growth inhibition, HTS (AID 449762);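 further: bacterial growth assessed after seven days of incubation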
Settings: M. tuberculosis H37Rv growth inhibition, 7H9 media; at 25 µM; stronger effect = higher value
For `Cc1ccc(C(OC(=O)c2ccco2)C(=O)NCc2cccs2)cc1` (stereo unspecified), the inhibition was 3.55%. Work on `O=C(O)c1cccc(NC(=S)NC(=O)c2ccc(-c3ccc(Cl)cc3)o2)c1` yielded an inhibition of 1.13%. For `Cc1cc2ncn(C(=O)c3ccc4c(c3)OCO4)c2cc1C`, the inhibition was 6.27%. Work on `Cc1cccc(C(=O)Nc2ccc(S(=O)(=O)N3CCOCC3)cc2)c1[N+](=O)[O-]` yielded an inhibition of 6.13%. In the case of `COc1ccccc1-c1nnc(Nc2nc3c(OC)cccc3s2)o1`, the inhibition was 6.89%. With `COc1cccc2sc(Nc3nnc(-c4ccccc4Cl)o3)nc12` the inhibition was 46.2%. `COc1cccc(CN2CCN(Cc3cc4ccccc4o3)CC2CCO)c1` (stereo unspecified) showed an inhibition of -6.38%. With `CC(C)OCCCn1c(-c2ccc(Br)cc2)c[nH]c1=S` the inhibition was 8.53%. For `COc1ccc(OC)c(-n2c(-c3cccc(O)c3)n[nH]c2=S)c1`, the inhibition was 2.31%. `CCN(CC)C(=O)c1cc2cc([N+](=O)[O-])ccc2s1` showed an inhibition of 6.23%. Work on `CCN(CC)C(=O)c1ccc(Oc2ccc([N+](=O)[O-])cc2Cl)cc1` yielded an inhibition of 4.15%. `O=C(COc1ccc(Br)cc1)N1CCc2ccccc2C1` gave an inhibition of 1.78%. Molecule `CC(C)C(NC(=O)c1c(F)cccc1F)C(=O)N1CCN(c2ccccc2F)CC1` (stereo unspecified) has an inhibition of 5.13%. `O=C(O)c1ccc(N=N/C(=N\Nc2ccc(C(=O)O)cc2)c2ccccc2)cc1` gave an inhibition of 11.8%. Work on `O=C(/C(=N\Nc1ccc(Br)cc1)Sc1nnnn1-c1ccccc1)c1ccccc1` yielded an inhibition of 2.41%. `O=C(Cc1n[nH]c(=O)c2ccccc12)Nc1cccc(S(=O)(=O)N2CCCCCC2)c1` showed an inhibition of 34.4%. Molecule `c1ccc(Cn2nnc3c(N4CCCC4)ncnc32)cc1` has an inhibition of 1.78%. Work on `c1ccc(Cn2nnc3c(N4CCc5ccccc54)ncnc32)cc1` yielded an inhibition of -4.04%. Work on `CC(c1ccccc1)n1cnc2ccccc2c1=O` (stereo unspecified) yielded an inhibition of 3.81%. In the case of `CCOC(=O)Cn1c(C(C)=O)nc2ccccc21`, the inhibition was -5.86%. In the case of `CCOc1ccc2nc(SC3CC(=O)N(c4ccc(OC)cc4OC)C3=O)sc2c1` (stereo unspecified), the inhibition was 37.3%. With `COc1cccc(COC(=O)Nc2ccccc2F)c1` the inhibition was 4.89%. For `COc1cccc(C(=O)NC2CC3CCCC(C2)N3CC(=O)Nc2ccccc2)c1` (stereo unspecified), the inhibition was 46.8%. In the case of `CN(C)c1ccc(NC(=O)CN2C3CCCC2CC(NC(=O)c2ccccc2)C3)cc1` (stereo unspecified), the inhibition was 49%. In the case of `COc1ccc(NC(=O)CN2C(=O)NC3(CCCc4ccccc43)C2=O)c(OC)c1` (stereo unspecified), the inhibition was -0.44%. Molecule `COc1ccc(OC)c(NC(=O)CN2C(=O)NC3(CCCc4ccccc43)C2=O)c1` (stereo unspecified) has an inhibition of 0.98%. `COc1ccc(N2CCN(C3CCCN(Cc4ccccc4OCCO)C3)CC2)cc1` (stereo unspecified) showed an inhibition of -8.3%. `CS(=O)(=O)N(CC(=O)N1CCCC1)c1ccccc1F` showed an inhibition of -1.03%. With `O=C(Nc1ccc2c(c1)CCCN2C(=O)c1cccs1)c1cccc(F)c1` the inhibition was 25.3%. `CC1=NN(c2ccccc2)C(=O)/C1=C/c1c(O)n(-c2ccc(F)cc2)[nH]c1=O` gave an inhibition of -0.04%. Molecule `CC1=NN(c2ccccc2)C(=O)/C1=C/c1c(C)[nH]n(-c2ccc(C)cc2)c1=O` has an inhibition of 3.09%. With `Cc1ccc(-c2nc(N)n(S(C)(=O)=O)n2)cc1` the inhibition was -7.35%. `Nc1nc2sc3c(c2c(=O)s1)CCCC3` gave an inhibition of -5.9%. With `Nc1c2c(nc3sc4c(c13)CCCC4)CCCCCC2` the inhibition was 11.9%. In the case of `CCN1CCN(C(c2ccccc2)c2nnnn2Cc2ccc3c(c2)OCO3)CC1` (stereo unspecified), the inhibition was -1.8%. `COCCn1nnnc1C(c1ccccc1)N1CCN(Cc2ccc3c(c2)OCO3)CC1` (stereo unspecified) gave an inhibition of 5.3%. Molecule `Cc1cc(C(=O)CSc2nnc(-c3ccco3)o2)c(C)n1C` has an inhibition of 0.77%. Molecule `COc1ccc(N2CCN(C(=O)CSc3nc(C)cs3)CC2)cc1` has an inhibition of 13.4%. Molecule `COCC(C)n1c(SCC(=O)Nc2oc(C)c3c(C)n[nH]c(=O)c23)nc2ccccc2c1=O` (stereo unspecified) has an inhibition of 1.83%. For `COc1cccc2cc(C(=O)N(C)C3CCN(C)CC3)c(=O)oc12`, the inhibition was 2.2%. `CCOc1ccc(NC(=O)Nc2cccn(Cc3ccccc3)c2=O)cc1` showed an inhibition of 11.4%. In the case of `CSc1ccc(NC(=O)Nc2cccn(Cc3ccccc3F)c2=O)cc1`, the inhibition was 0.76%. In the case of `Cc1nnc(SCCC(=O)Nc2ccc(F)cc2)s1`, the inhibition was 58.3%. `Cc1ccc(NC(=O)c2ccccc2NC(=O)c2cccnc2)cc1` gave an inhibition of 11.1%. `O=C(NNC(=S)Nc1ccccc1Cl)c1ccccc1` gave an inhibition of -3.72%. `CCn1cc(C(=O)NC(C)C)c(=O)c2cc(F)c(N3CCN(C(=O)c4ccco4)CC3)cc21` gave an inhibition of 19.2%. `CCn1cc(C(=O)NCC(C)C)c(=O)c2cc(F)c(N3CCN(C(=O)c4ccco4)CC3)cc21` showed an inhibition of 0.58%. For `Cc1cc(C)nc(-n2nc(C)cc2NC(=O)c2ccc(S(=O)(=O)N3CCOCC3)cc2)n1`, the inhibition was 9.62%. In the case of `Cc1nn(C)c(C)c1/C=C(/C(=O)C(C)(C)C)n1cncn1`, the inhibition was -1.56%. For `CC(=O)N/C(=C\c1cccc([N+](=O)[O-])c1)C(=O)NC(C)C`, the inhibition was -0.52%. `Cc1c(Oc2ccc(C(F)(F)F)cc2[N+](=O)[O-])ccc2c3c(c(=O)oc12)CCC3` showed an inhibition of -1.9%. For `CCOc1ccc(N2C(=O)CC(NCC#N)C2=O)cc1` (stereo unspecified), the inhibition was 0.53%. Molecule `O=C1Nc2cc(C(=O)NCCCN3CCOCC3)ccc2S/C1=C/c1ccccc1F` has an inhibition of 16.4%. For `COc1ccc(/C=C2/Sc3ccc(C(=O)NCCCN4CCOCC4)cc3NC2=O)cc1OC`, the inhibition was -4.7%. `Cc1c(Cl)ccc2c(C(=O)O)cc(-c3ccccc3)nc12` showed an inhibition of 0.17%. `COc1ccc(OC)c(-c2cc(C(=O)NC3CCCC3)c3ccccc3n2)c1` showed an inhibition of -8.38%. In the case of `CC1CCc2cc(F)ccc2N1C(=O)c1cccs1` (stereo unspecified), the inhibition was 1.29%. Work on `Cc1nccn1-c1cc(C(C)(C)C)nc2c(-c3ccccc3)cnn12` yielded an inhibition of -1.52%. `CC(C)(C)c1cc(N2CCOCC2)n2ncc(-c3ccccc3)c2n1` gave an inhibition of 3.06%. For `CCCCNC(=O)C1=C(N)C(C(=O)Nc2ccc(C)c(S(=O)(=O)N3CCCCC3)c2)SC1=Nc1ccc(C)cc1C` (stereo unspecified), the inhibition was -11.1%. `O=C(CCc1nc(-c2ccccc2Cl)no1)NC1CCCC1` gave an inhibition of -5.48%. `COc1ccc(-c2cc(-c3ccccc3)c(C#N)c(S(C)(=O)=O)n2)cc1` showed an inhibition of 8.53%. Work on `CS(=O)c1nc(-c2ccc(Br)cc2)cc(-c2ccccc2)c1C#N` (stereo unspecified) yielded an inhibition of 65%. `CC1(C)Cc2nc3nc(SCC(=O)NCCc4ccccc4)n(-c4ccccc4)c(=O)c3cc2CO1` showed an inhibition of -2.48%. With `S=C(Nc1cccc(Cl)c1)N1CCOCC1` the inhibition was -10.2%. `CCc1ccc2[nH]c(=O)c(CN(CCCN3CCOCC3)C(=O)Nc3ccccc3)cc2c1` gave an inhibition of 4.92%. Molecule `Cc1ccc2[nH]c(=O)c(CN(CCCN3CCOCC3)C(=O)Nc3cccc(Cl)c3)cc2c1` has an inhibition of 10.9%. For `C=CC[C@@H](CC(=O)N[C@H](CO)Cc1ccccc1)C(=O)N[C@@H](C)COC(=O)[C@@H](CC=C)Cc1ccc(F)cc1`, the inhibition was 3.8%. `COc1ccccc1N1CCN(CCCCOc2ccc(F)cc2)CC1` gave an inhibition of -1.86%. With `Clc1cccc(OCCCCN2CCCCC2)c1` the inhibition was 0.99%. With `NC(=O)c1ccc(-c2ncc(-c3ccccc3)o2)cc1` the inhibition was 51.1%. `COC(=O)c1ccc(-c2n[nH]c(=O)c3ccccc23)cc1` showed an inhibition of -2.05%. `CCN1C(=O)[C@H]2[C@@H](c3ccc(-c4ccc(C(C)=O)cc4)cc3)N3CCCC[C@@]3(C(=O)OC)[C@H]2C1=O` gave an inhibition of -6.49%. Molecule `CCCCN1C(=N)N([C@@H](CCC)CN2CCC[C@H]2CN2C(N)=NC[C@H]2C(C)C)C[C@H]1[C@H](C)CC` has an inhibition of 1.37%. `O=C(Cc1ccccc1)c1nc2ccccc2s1` showed an inhibition of -3.11%. In the case of `Cc1cc(C(=O)COC(=O)COc2ccc(C#N)cc2)c(C)n1C1CC1`, the inhibition was 3.67%. In the case of `Cc1cc(C)cc(OCC(=O)OCC(=O)c2cc(C)n(C3CC3)c2C)c1`, the inhibition was 54.3%. In the case of `CC(=O)NC(Cc1c[nH]c2ccccc12)C(=O)Nc1ccc2c(c1)OCO2` (stereo unspecified), the inhibition was -2.05%. Work on `C/C(=N/OC(=O)c1c(-c2ccccc2Cl)noc1C)c1cnccn1` yielded an inhibition of 3.98%. `COc1ccc(CN2CCNC(=O)C2CC(=O)N(C)Cc2cc(C)no2)cc1OC` (stereo unspecified) showed an inhibition of -7.74%. In the case of `CCOC(=O)Cc1cc(=O)[nH]c(Nc2nc3ccccc3o2)n1`, the inhibition was -2.99%. With `COC(=O)Cc1cc(=O)[nH]c(Nc2nc3ccccc3o2)n1` the inhibition was 29.9%. For `C/C(Sc1nnc(Cc2ccccc2)o1)=C(/O)c1ccccc1`, the inhibition was -0.32%. In the case of `S=C1NCCOCCOCCOCCOCCNC(=S)NCCOCCOCCOCCOCCN1`, the inhibition was -3.9%. With `N#C/C(=C(/O)COc1ccccc1)c1nc2ccccc2s1` the inhibition was 56.1%. For `Cc1ccc(SC/C(O)=C(\C#N)c2nc3ccccc3s2)cc1`, the inhibition was 1.37%. Work on `O=C(O)CCc1nc(-c2ccccc2)c(-c2ccccc2)o1` yielded an inhibition of 6.1%. For `O=C(CCc1nc(-c2ccccc2)c(-c2ccccc2)o1)OCc1ccc(Br)cc1`, the inhibition was 70.2%. In the case of `O=C(Nc1nc2ccc(S(=O)(=O)N3CCCC3)cc2s1)c1ccco1`, the inhibition was -2.95%. Molecule `COc1ccccc1-n1c(/C=C/c2ccccn2)nc2ccccc2c1=O` has an inhibition of -5.93%. `CC(C)N(C(=S)Nc1cc(S(=O)(=O)N2CCOCC2)ccc1Cl)c1ccccc1` showed an inhibition of -5.84%.

Reference: PubChem BioAssay AID449762 (Southern Research Specialized Biocontainment Screening …, 2010)
